The results in this text go back to PubChem BioAssay (NCI).

Compounds without any hit were thinned out: in the full panel of roughly 79,000, 15% have a hit. Unmarked numbers belong to inactive results. Calls of active or inactive are those of the source. Cut-off read from the data, not from the text of the source: active = growth inhibition above about 70%; inactive = the rest.

Assay [1] is described as follows: NCI Yeast Anticancer Drug Screen. Data for the rad50 strain (AID 155).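 Note: 0% = growth of vehicle-only cultures of the same strain.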 The note with it: S. cerevisiae rad50 strain growth inhibition; at 50.0 µM; hits give high values. An outline of the steps: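 Cells are treated with compound, grown, and their growth is then scored against vehicle-only cultures of the same repair-deficient yeast strain.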
Assay [2] in a line: NCI Yeast Anticancer Drug Screen. Data for the mec2-1 strain (AID 157). The settings on record: S. cerevisiae mec2-1 strain, at 50.0 µM, hits give high values. An outline of the steps:
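Cells of the genetically defined mec2-1 yeast strain are incubated with test compound. Inhibition of growth is calculated against vehicle-treated controls.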

A short description of assay [3]: NCI Yeast Anticancer Drug Screen. Data for the sgs1 mgt1 strain (AID 161).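 Note: 0% = growth of cultures given vehicle only.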 The note with it: S. cerevisiae sgs1 mgt1 strain, at 50.0 µM, hits give high values. An outline of the steps: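 Read-out: growth inhibition vs vehicle controls. Cells: mutant yeast strain deficient in DNA damage repair.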
Assay [4] is described as follows: NCI Yeast Anticancer Drug Screen. Data for the cln2 rad14 strain (AID 165).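 Note: 0% = growth equal to vehicle treated cultures.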 The note with it: S. cerevisiae cln2 rad14 strain, at 50.0 µM, hits give high values. An outline of the steps:
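The screen exposed genetically defined yeast (cln2 rad14) to test compounds and scored growth inhibition relative to vehicle-treated controls.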

A short description of assay [5]: NCI Yeast Anticancer Drug Screen. Data for the bub3 strain (AID 167). The note with it: S. cerevisiae bub3 mutant strain, at 50.0 µM, hits give high values. The procedure, abridged:
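Part of a panel of yeast mutants defective in DNA damage repair or cell cycle regulation. Each strain is grown with compound, and inhibition is calculated relative to solvent-treated cultures.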

Assay [6] is described as follows: NCI Yeast Anticancer Drug Screen. Data for the mlh1 rad18 strain (AID 175). The note with it: S. cerevisiae mlh1 rad18 strain growth inhibition; at 50.0 µM; hits give high values. The procedure, abridged:
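Compound-treated yeast growth, normalised to vehicle controls. Strain bears defined DNA repair mutations.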

Consider `CC1(c2ccc(Cl)cc2)NC(=O)NC1=O` (stereo not given), for which the growth inhibition was -27.3% in assay [1]; 3.1% in assay [2]; -7.65% in assay [3]; -29.5% in assay [4]; 9.85% in assay [5]; -20.1% in assay [6].

As to `O=C(O)Cn1ccc(=O)c2c([N+](=O)[O-])cccc21`, the growth inhibition was 27.2% in assay [1]; 16.1% in assay [2]; 0.35% in assay [3]; 5.3% in assay [4]; 8.55% in assay [5]; -51.6% in assay [6].

Turning to `CCCCCC1CCN(C(=O)c2ccc(N)cc2)CC1`, the growth inhibition was 90% (active) in assay [1]; 52.8% in assay [2]; 44.8% in assay [3]; 49% in assay [4]; 94.4% (active) in assay [5]; 42.7% in assay [6].

Consider `NS(=O)(=O)c1ccc(N=C2C(=O)Nc3ccccc32)cc1`, for which the growth inhibition in assay [1] is 1.05%; in assay [2], -6.1%; in assay [3], -14.6%; in assay [4] it was 17.6%; in assay [5] it was -23.8%; in assay [6] it was 4.95%.

As to `Nc1c(C(=O)Nc2cccc3c2C(=O)c2ccccc2C3=O)ccc2c1C(=O)c1ccccc1C2=O`, the growth inhibition is 35.1% in assay [1]; 10.1% in assay [2]; 43.3% in assay [3]; 26.7% in assay [4]; 2.75% in assay [5]; 24% in assay [6].

For the compound `CCOC(=O)CCC(NC(=O)c1ccc(NCc2nc3c([nH]2)c(=O)n(C)c(=O)n3C)cc1)C(=O)OCC` (stereo not given), the growth inhibition in assay [1] was 1.95%; in assay [2], 13.3%; in assay [3] it was 13.6%; in assay [4], 2.6%; in assay [5] it was -8.75%; in assay [6], 14.4%.

As for `CCC(=O)Nc1nn[nH]n1`, the growth inhibition was -11.5% in assay [1]; -1.5% in assay [2]; -3.75% in assay [3]; 4.75% in assay [4]; 7.9% in assay [5]; -2.15% in assay [6].

For `O=C(O)c1ccc(O)c(C(=O)O)c1`, the growth inhibition in assay [1] is 12%; in assay [2], 11%; in assay [3], 20.6%; in assay [4], -14.7%; in assay [5], -6.15%; in assay [6], 16.8%.

As to `CCOc1nc(-c2ccccc2)cc(-c2ccc(N3CCOCC3)cc2)c1C#N`, the growth inhibition in assay [1] is 19%; in assay [2] it was 9.55%; in assay [3] it was -7.4%; in assay [4], -11.6%; in assay [5], -4.5%; in assay [6] it was 27.5%.

Turning to `O=C(O)CCCCCNCC(CNCCCCCC(=O)O)(C(=O)O)C(=O)O`, the growth inhibition in assay [1] is 7.7%; in assay [2], -2.8%; in assay [3], -2.7%; in assay [4], -8.5%; in assay [5] it was -1.05%; in assay [6] it was 5.2%.

Take `CC(=O)Nc1cc2c(cc1Br)-c1ccc(Br)cc1C2`: the growth inhibition is 32.4% in assay [1]; 8.4% in assay [2]; 11.8% in assay [3]; 15.6% in assay [4]; -2.45% in assay [5]; 14.4% in assay [6].

Turning to `Cc1nc(C(N)=S)sc1C(=O)CC(=O)C(=O)Nc1ccccc1[N+](=O)[O-]`, the growth inhibition is 0.15% in assay [1]; -9% in assay [2]; 10.8% in assay [3]; 7% in assay [4]; 17.4% in assay [5]; 1.95% in assay [6].

Turning to `CCOC(=O)NN(C(=O)OCC)C(C(=O)C1CCCCC1)N(NC(=O)OCC)C(=O)OCC`, the growth inhibition in assay [1] was 21.4%; in assay [2], -21.6%; in assay [3], 18.9%; in assay [4], 11.2%; in assay [5], -3.55%; in assay [6] it was -8.4%.

For `CC(C)CCOC(=O)N(C)c1ccccc1`, the growth inhibition in assay [1] was 9.3%; in assay [2], 0.2%; in assay [3], 10.3%; in assay [4], -17.9%; in assay [5], -24%; in assay [6] it was -9.8%.

With `O=C(NCCCOc1ccc(Cl)c(Cl)c1)NCCc1ccc(Cl)c(Cl)c1`, the growth inhibition is 6.65% in assay [1]; 4.7% in assay [2]; -3.95% in assay [3]; -8.9% in assay [4]; 0.95% in assay [5]; 15.4% in assay [6].

`N#CCc1ccc(C(C#N)C(=O)CCC(=O)C(C#N)c2ccc(CC#N)cc2)cc1` (stereo not given): the growth inhibition in assay [1] was 11.7%; in assay [2], 11.3%; in assay [3] it was -13.1%; in assay [4], 34.1%; in assay [5], -0.3%; in assay [6] it was 22.1%.

Consider `CC(C)(C)c1ccc(O)c(CNCCO)c1`, for which the growth inhibition was 21.1% in assay [1]; -6.65% in assay [2]; -3.25% in assay [3]; -28.1% in assay [4]; 3.9% in assay [5]; 8.05% in assay [6].

`O=C1C2=C(CCC2)C(=O)N1c1ccc(N2C(=O)C3=C(CCC3)C2=O)cc1`: the growth inhibition is -12.6% in assay [1]; -4.55% in assay [2]; -16.2% in assay [3]; -15.4% in assay [4]; -10.6% in assay [5]; -13.2% in assay [6].

As to `CCOC(=O)C(c1ccccc1)C(Cc1ccccc1)(c1ccccc1)c1ccccc1` (stereo not given), the growth inhibition in assay [1] is 10.1%; in assay [2], 9.2%; in assay [3] it was 17.3%; in assay [4] it was 19.6%; in assay [5] it was -4.6%; in assay [6] it was 10.7%.

Turning to `CCOC(=O)c1c[nH]n(Cc2ccccc2)c1=O`, the growth inhibition is 12% in assay [1]; 13.4% in assay [2]; 2.95% in assay [3]; -23.2% in assay [4]; 13.6% in assay [5]; -1.2% in assay [6].
